Test results reported in PubChem BioAssay (NCI).
Compounds without any hit were thinned out: in the full panel of roughly 79,000, 15% have a hit. Active and inactive are the calls of the source. Cut-off read from the data, not from the text of the source: active = growth inhibition above about 70%; inactive = the rest.

Assay: NCI Yeast Anticancer Drug Screen. Data for the rad50EPP+ strain (AID 151);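 note: 0% = growth of vehicle-treated control cultures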
Conditions: S. cerevisiae rad50 mutant strain, hits give high values
Protocol: Growth inhibition of yeast strains with defined genetic alterations is measured as a screen for potential anti-cancer activity. Selected strains with alterations in DNA damage repair or cell cycle control were exposed to compounds and growth inhibition was measured relative to vehicle treated controls. The strain used in this assay is rad50EPP+

Row | SMILES | growth inhibition (at 1.2 µM) | growth inhibition (at 3.7 µM) | growth inhibition (at 11.0 µM) | growth inhibition (at 33.0 µM) | growth inhibition (at 100.0 µM)
1 | Cc1ccc2[nH]c3c(C)c4cc[n+](C)cc4c(C)c3c2c1 | 35% (inactive) | 21% (inactive) | 31% (inactive) | 49% (inactive) | 88% (active)
2 | COc1ccc(Br)c(C(=O)Sc2nnnn2-c2cccc(Cl)c2)c1 | 3% (inactive) | -19% (inactive) | 9% (inactive) | 65% (inactive) | 92% (active)
3 | CCN(CC)C(C)(C)C(=O)/C=C/c1ccccc1 | 2% (inactive) | 6% (inactive) | 8% (inactive) | 6% (inactive) | 5% (inactive)
4 | FC(F)(F)c1nc2nc(Cl)c(Cl)nc2n1CCCN1CCOCC1 | -1% (inactive) | 5% (inactive) | 6% (inactive) | 2% (inactive) | 4% (inactive)
5 | Cc1ccc(CCC2=CCCc3c2ccc2ccccc32)cc1 | -3% (inactive) | 5% (inactive) | 13% (inactive) | 40% (inactive) | 58% (inactive)
6 | Brc1ccc(-c2cc3c(cc2C2SCCS2)OCO3)cc1 | -4% (inactive) | -10% (inactive) | 9% (inactive) | 29% (inactive) | 51% (inactive)
7 | O=[N+]([O-])C(=C(Sc1ccccc1)Sc1ccccc1)C(Cl)=C(Cl)Cl | 9% (inactive) | 20% (inactive) | 36% (inactive) | 49% (inactive) | 48% (inactive)
8 | CC1=NN(c2cccc(Cl)c2)C(=O)C1 | -65% (inactive) | -50% (inactive) | -38% (inactive) | -27% (inactive) | -26% (inactive)
